CHRM1 agonist: agonists of human M1 muscarinic receptor | actives 0.33% (n = 360,000) | AID 588814 | activation, % at 3 µM | CHO-K1 hM1, Fluo-8 calcium fluorescence, agonist mode; 0% DMSO, 100% acetylcholine EC100;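 active = activation above the run's mean compound activation plus 3 SD, cut at about 16% in these data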;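 note: peak over basal fluorescence ratio within a 140 s kinetic read after compound addition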
Target sequence (P11229 whole entry, looked up): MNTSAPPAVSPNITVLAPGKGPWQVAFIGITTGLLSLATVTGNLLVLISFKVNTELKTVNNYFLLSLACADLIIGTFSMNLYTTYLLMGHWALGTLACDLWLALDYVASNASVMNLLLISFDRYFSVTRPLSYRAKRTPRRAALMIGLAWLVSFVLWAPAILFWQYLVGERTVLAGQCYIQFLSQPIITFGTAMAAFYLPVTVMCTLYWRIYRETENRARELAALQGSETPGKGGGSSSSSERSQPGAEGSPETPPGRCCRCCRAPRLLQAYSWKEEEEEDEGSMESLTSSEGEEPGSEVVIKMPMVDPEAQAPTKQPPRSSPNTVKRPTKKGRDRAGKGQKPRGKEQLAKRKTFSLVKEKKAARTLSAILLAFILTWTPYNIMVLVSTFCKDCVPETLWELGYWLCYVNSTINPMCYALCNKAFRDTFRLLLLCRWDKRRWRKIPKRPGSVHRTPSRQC
CHO-K1 Ca PAM: counter-screen for M1 PAMs: effect in parental CHO-K1 cells | ATP EC20, Fluo-8 calcium fluorescence; 0% at ATP EC20, 100% at ATP max | activation, % at 3 µM | actives 0.02% (n = 360,000) | AID 602247;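 active = activation above the run cutoff, the mean activation of all test compounds plus 3 SD, cut at about 40% in these data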;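 note: peak over basal fluorescence ratio in a 140 s read after ATP addition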
CHO-K1 Ca antag: M1 antagonist counterscreen hit in parental CHO-K1 cells; AID 602250; ATP-induced calcium, Fluo-8 fluorescence; inhibition, % at 3 µM; actives 0.6% (n = 360,000);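 active = inhibition above a per-plate cutoff, the plate's mean sample inhibition plus 3 SD, cut at about 24% in these data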;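 note: 0% = DMSO plus EC80 ATP and 100% = DMSO alone without ATP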
CHO-K1 Ca ag: M1 agonist counterscreen hit in parental CHO-K1 cells; Fluo-8 calcium fluorescence; scaled to maximal ATP response, vehicle zero; activation, % at 3 µM; actives 0.48% (n = 360,000); AID 602248; in the data active = activation above about 15%;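 note: untransfected CHO-K1 host cells lacking M1 receptor as counterscreen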
CHRM1 PAM: potentiates human M1 receptor response to acetylcholine; P11229; CHO-K1 hM1, Fluo-8 calcium fluorescence, ACh EC20; 0% = ACh EC20, 100% = maximal ACh; activation, % at 3 µM; actives 0.088% (n = 360,000); in the data active = activation above about 19%, passing the limit was not always enough
M1 antag: antagonists of human M1 muscarinic receptor; P11229; inhibition, % at 3 µM; CHO-K1 hM1, Fluo-8 calcium fluorescence, ACh EC80 antagonist; actives 1.3% (n = 360,000);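 active = percent inhibition above its own plate's cutoff, namely the mean of that plate's compound wells plus 3 SD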;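 note: peak over basal fluorescence ratio during 140 s after agonist addition; 0% = ACh EC80 plus DMSO and 100% = DMSO alone without agonist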
* = called active by the depositor. A selection: hits, their analogues and other compounds. The true share with any hit is near 2.3%.

`Cc1ccc(C)c(NC(=O)Cn2cc(C(=O)C3CC3)c3ccccc32)c1` gave CHRM1 agonist 6, CHO-K1 Ca PAM 6, CHO-K1 Ca antag 25*, CHO-K1 Ca ag 3, CHRM1 PAM 8 and M1 antag -2.
`O=S(=O)(c1ccc(N2CCCCCC2)nc1)N1CCCC1` gave CHRM1 agonist -13, CHO-K1 Ca PAM 13, CHO-K1 Ca antag 4, CHO-K1 Ca ag 1, CHRM1 PAM -33 and M1 antag 70*.
Cc1cc(/C=C(\C#N)C(=O)NCc2ccco2)c(C)n1-c1cccnc1 was read as CHRM1 agonist -2, CHO-K1 Ca PAM 20, CHO-K1 Ca antag -16, CHO-K1 Ca ag 5, CHRM1 PAM 2 and M1 antag -9.
Screening COc1ccc(Cn2c(C)nc([N+](=O)[O-])c2SCC(=O)O)cc1[N+](=O)[O-] returned CHRM1 agonist -5, CHO-K1 Ca PAM 14, CHO-K1 Ca antag -12, CHO-K1 Ca ag 0, CHRM1 PAM 2 and M1 antag 1.
Screening Cc1[nH]nc(SCC(=O)NC2CCCCC2)c1[N+](=O)[O-] returned CHRM1 agonist -2, CHO-K1 Ca PAM 19, CHO-K1 Ca antag -4, CHO-K1 Ca ag 1, CHRM1 PAM 7 and M1 antag -15.
For Cc1c(P(=S)(c2ccccc2)c2ccccc2)[n+]2ccccc2n1CCc1ccccc1 the results were CHRM1 agonist -10, CHO-K1 Ca PAM 11, CHO-K1 Ca antag -9, CHO-K1 Ca ag 1, CHRM1 PAM -32 and M1 antag 47*.
COc1cccc(C(=O)C2CCCN(C/C=C/c3ccccc3OC)C2)c1 (stereo unspecified) was read as CHRM1 agonist -8, CHO-K1 Ca PAM -4, CHO-K1 Ca antag -20, CHO-K1 Ca ag 2, CHRM1 PAM -17 and M1 antag 21.
`COC(=O)c1ccc(C[n+]2ccccc2)cc1` gave CHRM1 agonist -9, CHO-K1 Ca PAM -6, CHO-K1 Ca antag 24*, CHO-K1 Ca ag 0, CHRM1 PAM 9 and M1 antag -15.
`Cc1c(C(=O)OCC(=O)N(C)Cc2ccccc2)oc2ccccc12` gave CHRM1 agonist -8, CHO-K1 Ca PAM -8, CHO-K1 Ca antag 5, CHO-K1 Ca ag 1, CHRM1 PAM 0 and M1 antag -1.
For Cc1ccc(S(=O)(=O)N2C[C@@H]3CCCC[C@@H]3[C@@H](C)[C@H]2c2cn(Cc3ccccc3)c3ncccc23)cc1 the results were CHRM1 agonist 4, CHO-K1 Ca PAM 9, CHO-K1 Ca antag -17, CHO-K1 Ca ag -1, CHRM1 PAM 29* and M1 antag -2.
For Cc1cc2nc(-c3ccc(SCC(=O)Nc4ccc(S(=O)(=O)NC5CC5)cc4)nc3)[nH]c2cc1C the results were CHRM1 agonist -7, CHO-K1 Ca PAM 21, CHO-K1 Ca antag 6, CHO-K1 Ca ag 0, CHRM1 PAM 2 and M1 antag -5.
Screening CC1CCCN1CC#CC(O)(c1ccccc1)c1ccccc1 (stereo unspecified) returned CHRM1 agonist -9, CHO-K1 Ca PAM 6, CHO-K1 Ca antag -6, CHO-K1 Ca ag 0, CHRM1 PAM -28 and M1 antag 100*.
`CN1CCCC(OC(=O)CCCCC(=O)OC2CCCN(C)C2)C1` (stereo unspecified) gave CHRM1 agonist -4, CHO-K1 Ca PAM -6, CHO-K1 Ca antag 26*, CHO-K1 Ca ag -1, CHRM1 PAM 1 and M1 antag 2.
CCOc1ccc(NC(=O)CN(C)C(=O)c2cc3c(s2)CCC(C)C3)cc1OCC (stereo unspecified) was read as CHRM1 agonist -7, CHO-K1 Ca PAM 12, CHO-K1 Ca antag -26, CHO-K1 Ca ag -1, CHRM1 PAM 5 and M1 antag -8.
`CC(=O)c1c[nH]c(C(=O)NCc2ccccc2Cl)c1` gave CHRM1 agonist -2, CHO-K1 Ca PAM 16, CHO-K1 Ca antag -7, CHO-K1 Ca ag 2, CHRM1 PAM 10 and M1 antag -9.
`CCC(=O)/C=C1\Sc2ccc(OC)cc2N1CC` gave CHRM1 agonist -4, CHO-K1 Ca PAM 0, CHO-K1 Ca antag 9, CHO-K1 Ca ag -1, CHRM1 PAM 6 and M1 antag 2.
For O=C(c1ccc2c(c1)OCO2)C1CCCN(Cc2ccccc2OC(F)F)C1 (stereo unspecified) the results were CHRM1 agonist -7, CHO-K1 Ca PAM 21, CHO-K1 Ca antag -2, CHO-K1 Ca ag 0, CHRM1 PAM -23 and M1 antag 75*.
Screening COc1ccc(CNC(=O)c2cccc3c(-c4cccc(C(N)=O)c4)coc23)cc1OC returned CHRM1 agonist 5, CHO-K1 Ca PAM -14, CHO-K1 Ca antag 26*, CHO-K1 Ca ag 11, CHRM1 PAM -19 and M1 antag 39*.
O=c1oc2c3c4c(cc2c(C(F)(F)F)c1CCN1CCOCC1)CCCN4CCC3 was read as CHRM1 agonist 25*, CHO-K1 Ca PAM 12, CHO-K1 Ca antag 4, CHO-K1 Ca ag 26*, CHRM1 PAM -3 and M1 antag 15.
For Cc1cccc(C(C)Nc2ccc([N+](=O)[O-])cn2)c1 (stereo unspecified) the results were CHRM1 agonist -4, CHO-K1 Ca PAM 5, CHO-K1 Ca antag -3, CHO-K1 Ca ag 0, CHRM1 PAM 5 and M1 antag -10.
O=S(=O)(c1ccc(Cl)cc1)N1CCC(O)(CN2CCN(Cc3ccccc3)CC2)CC1 was read as CHRM1 agonist -13, CHO-K1 Ca PAM 6, CHO-K1 Ca antag 3, CHO-K1 Ca ag 4, CHRM1 PAM -30 and M1 antag 11.
`N#CC(=C(O)CN1CCN(c2ccccc2F)CC1)c1nc(-c2ccc(Cl)cc2)cs1` gave CHRM1 agonist -3, CHO-K1 Ca PAM -8, CHO-K1 Ca antag -3, CHO-K1 Ca ag 0, CHRM1 PAM -7 and M1 antag 11.
`COc1ccccc1-c1sc2cc3c(cc2c1-c1ccc(OCCN2CCOCC2)cc1)OCO3` gave CHRM1 agonist 0, CHO-K1 Ca PAM 16, CHO-K1 Ca antag -17, CHO-K1 Ca ag 1, CHRM1 PAM -11 and M1 antag 25*.
Screening CCOC(=O)Nc1cccc(OCC(=O)Nc2ccccc2OCC)c1 returned CHRM1 agonist -5, CHO-K1 Ca PAM -6, CHO-K1 Ca antag 24*, CHO-K1 Ca ag 1, CHRM1 PAM -3 and M1 antag -8.
Screening CC[C@H](C)[C@H]1CNC(=S)N1CC1CCN(CC)CC1 returned CHRM1 agonist -11, CHO-K1 Ca PAM -9, CHO-K1 Ca antag -5, CHO-K1 Ca ag 0, CHRM1 PAM -16 and M1 antag 20.
Cc1cc(C)c(NC(=O)CCN2C(=O)c3ccccc3S2(=O)=O)c(C)c1 was read as CHRM1 agonist 0, CHO-K1 Ca PAM 15, CHO-K1 Ca antag -6, CHO-K1 Ca ag 2, CHRM1 PAM 3 and M1 antag -2.
Screening O=C(CN1CCCC1)NN=C(c1ccccc1)c1ccccc1 returned CHRM1 agonist -6, CHO-K1 Ca PAM 20, CHO-K1 Ca antag -13, CHO-K1 Ca ag 1, CHRM1 PAM -22 and M1 antag 64*.

High-throughput results as filed in PubChem BioAssay.
